From PubChem
Shown are actives, neighbours in structure and some others; about 3.9% of the full set was active somewhere.
C8 TRAIL sens – viability loss with TRAIL in NB7+C8 cells, primary screen, TRAIL sensitizer project, cell-based, ATPlite luminescence; inhibition (viability loss, TRAIL sensitization), % at 10 µM; actives 1% (n = 360,000); AID 624354, 2012;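 active = compounds causing at least 50% loss of cell viability in the single-dose screen, relative to plate controls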
TROY NFkB inh – inhibitors of TROY-driven NF-kB signaling, primary screen, Q293 LMP1-TROYcd cells, NF-kB luciferase, uHTS. actives 0.98% (n = 360,000). inhibition, % at 10 µM. Q293 LMP1-TROYcd NF-kB luciferase reporter, 4 h;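 active = compounds whose plate-normalised and pattern-corrected inhibition of the luciferase reporter signal at the single screening dose is 50% or more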
TWEAK-Fn14 inh – inhibitors of TWEAK-Fn14 signaling, primary screen, luciferase reporter cells, uHTS; TWEAK-stimulated Fn14 reporter cells, luciferase luminescence, 8 h; inhibition, % at 10 µM; actives 2% (n = 360,000); AID 1159606, 2016; in the data active = inhibition above about 50%
aSyn 5UTR inh – MLPCN primary screen, SNCA 5' untranslated region; alpha-synuclein 5'UTR reporter, inhibitor activity; inhibition, % (tested at 7.5 µM); actives 0.82% (n = 300,000); AID 1813, 2009; in the data active = inhibition above about 60%; inconclusive = no clear call, values can overlap the other calls;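 note: H4 neuroglioblastoma cells stably carrying SNCA 5'UTR luciferase fusion; 0% = DMSO wells and 100% = positive control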
HIF-2a inh – HIF-2a reporter inhibitors, primary screen, luminescence, 786-0 RCC cells; 786-0 RCC cells HIF-2a reporter, luciferase luminescence, overnight; inhibition, % at 18.8 µM; actives 0.72% (n = 360,000); AID 624352, 2012;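 active = inhibition of the luminescence signal of 40% or more relative to plate controls, in a single-dose primary screen at 18.75 µM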
HSP90 refold inh – HSP90 inhibitors, primary screen, cell lysate, luminescence; Heat shock protein HSP 90 (rabbit reticulocyte lysate; luciferase refolding); Rabbit reticulocyte lysate, luciferase refolding luminescence, 3 h; inhibition, % at 5.6 µM; actives 0.91% (n = 290,000);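 active = inhibition above the screen-wide mean plus 3 SD, computed separately per campaign, cut at about 16% in these data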;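 note: 0% = DMSO wells and 100% = 60 µM geldanamycin wells; inhibitors lower the luminescence because luciferase stays unfolded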
HSP90 inh confirm – HSP90 inhibitors, confirmation, cell lysate, luminescence | shares compounds with HSP90 refold inh | rabbit reticulocyte lysate, luciferase refolding luminescence, 3 h | inhibition, % at 5.9 µM | AID 1846, 2009 | actives 64% (n = 2,300); in the data active = inhibition above about 18%;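 note: 0% = vehicle wells and 100% = reference inhibitor wells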
FLuc counter – firefly luciferase inhibitors, HSP90 counter-screen, confirmation, artefact control for HSP90 inhibitor project, biochemical, luminescence, triplicate | shares compounds with HSP90 refold inh | purified native firefly luciferase | inhibition, % at 5.9 µM | actives 48% (n = 2,300) | AID 1847, 2009;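 active = inhibition above the mean inhibition of all tested sample wells plus 3 SD, cut at about 10% in these data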;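 note: 0% = DMSO with luciferase and 100% = wells lacking luciferase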
Target sequence (P08659 whole entry, looked up): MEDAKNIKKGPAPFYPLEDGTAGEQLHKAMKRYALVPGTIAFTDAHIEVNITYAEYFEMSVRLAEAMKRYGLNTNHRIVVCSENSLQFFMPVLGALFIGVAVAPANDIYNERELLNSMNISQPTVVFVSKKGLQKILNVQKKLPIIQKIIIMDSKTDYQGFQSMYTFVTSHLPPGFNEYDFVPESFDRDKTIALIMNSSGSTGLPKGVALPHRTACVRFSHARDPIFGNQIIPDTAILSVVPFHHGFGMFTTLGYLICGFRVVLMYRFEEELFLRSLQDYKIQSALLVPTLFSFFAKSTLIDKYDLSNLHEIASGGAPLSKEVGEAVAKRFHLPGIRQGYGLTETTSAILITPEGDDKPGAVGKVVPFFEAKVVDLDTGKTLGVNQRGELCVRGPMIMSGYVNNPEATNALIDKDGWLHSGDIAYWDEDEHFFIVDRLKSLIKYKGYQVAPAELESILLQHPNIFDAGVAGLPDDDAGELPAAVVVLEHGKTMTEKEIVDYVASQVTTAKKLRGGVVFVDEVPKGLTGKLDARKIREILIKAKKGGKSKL
Mdm2-MdmX confirm – retested Mdm2-MdmX interaction blockers, confirmation, cell-based, luminescence, single concentration, set 2. shares compounds with HIF-2a inh. SaOS-2 split-luciferase Mdm2/MdmX complementation. inhibition, % at 8 µM. actives 99% (n = 740);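 active = mean inhibition of the luminescence signal across two replicates at or above 26 percent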
HIF-2a inh conf – HIF-2a reporter inhibitor retest, confirmation, luminescence, 786-0 RCC cells; shares compounds with HIF-2a inh; HIF-2a luciferase reporter luminescence, overnight; inhibition, % at 18.8 µM; actives 56% (n = 1,800);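 active = mean inhibition across four replicates of at least 40 percent at the single tested concentration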
HIF-1a counter – HIF-1a luciferase reporter signal reduction – MiaPaCa-2 cells, single concentration, counter-screen for HIF-2a inhibitor project, confirmation; AID 651589, 2012; actives 72% (n = 1,800); MiaPaCa-2 HIF-1a luciferase reporter, desferoxamine, overnight; inhibition, % at 18.8 µM; shares compounds with HIF-2a inh;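 active = mean inhibition of the reporter signal across four replicates at the single tested dose of 50% or more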
Starred values were filed as active, the others as inactive; u = inconclusive; x = not tested or not shown.

SMILES	C8 TRAIL sens	TROY NFkB inh	TWEAK-Fn14 inh	aSyn 5UTR inh	HIF-2a inh	HSP90 refold inh	HSP90 inh confirm	FLuc counter	HIF-2a inh conf	HIF-1a counter	others
COC(=O)c1ccc2nc(Nc3nc4ccc(F)cc4s3)sc2c1	1	79*	92*	75*	89*	83*	90*	81*	98*	88*
NC(=O)c1ccc(NC(=O)COC(=O)CCC2CCCC2)cc1	-9	4	14	x	13	x	x	x	x	x
O=C(O)c1ccc(N/N=C/c2ccc(C(F)(F)F)cc2)cc1	9	29	90*	u	45*	77*	86*	81*	68*	33
CCOC(=O)C1=CCN(S(=O)(=O)c2ccc(Cl)cc2)C1c1ccc(C)cc1 (stereo not drawn)	10	3	8	x	-1	x	x	x	x	x
Cc1ccc(NC(=O)O/N=C/c2c(C)nn(C(C)(C)C)c2C)cc1Cl	21	82*	103*	77*	91*	86*	87*	88*	97*	104*	Mdm2-MdmX confirm=101*
O=C(O)c1ccc2c(c1)S(=O)(=O)c1cc(N3CCN(c4cnccn4)CC3)ccc1C2=O	-12	4	-6	x	-7	x	x	x	x	x
O=C(O)c1ccc(N/N=C/c2ccc3c(c2)OCO3)cc1	31	82*	102*	94*	86*	82*	94*	88*	90*	88*
CC(C)(C)c1ccc(C(=O)O/N=C(\N)c2ccccc2)cc1	93*	90*	105*	53	72*	69*	25*	20*	87*	87*
CCNC(=O)C1(C)CCCN(C(=O)C2(c3ccc(Cl)cc3)CCCC2)C1 (stereo not drawn)	-11	4	0	x	11	x	x	x	x	x
COc1ccc(CCNC(=O)CCC2COc3ccccc3O2)cc1OC (stereo not drawn)	6	12	-8	23	13	3	x	x	x	x
Cc1cc(C(=O)COC(=O)c2ccccc2Br)c(C)n1CC1CCCO1 (stereo not drawn)	77*	71*	92*	54	55*	85*	84*	84*	68*	90*
C/C(=N\NC(=O)c1n[nH]c2c1CCC2)c1cccs1	80*	63*	96*	107*	72*	33*	84*	72*	83*	50
CC(=O)C1=C(O)C(=Cc2ccccc2)OC1=O	21	5	-4	x	-16	x	x	x	x	x
O=C(/C=C/c1cccc(Cl)c1)OCC(=O)c1ccc[nH]1	4	3	-5	x	5	x	x	x	x	x
Cc1oc(-c2ccc3c(c2)OCCO3)cc1C(=O)O	6	84*	106*	-135	81*	96*	101*	91*	92*	92*
O=C(Nc1cccc(C(=O)O)c1)Nc1ccc2c(c1)OCO2	49	-30	6	99*	83*	86*	96*	91*	x	x	Mdm2-MdmX confirm=64*
N/C(=N\OC(=O)c1ccc([N+](=O)[O-])cc1Cl)c1ccccn1	88*	67*	94*	69*	41*	67*	61*	90*	28	62*
CCCc1nc2cc(C)c(Br)c(C)n2c1Cc1ccccc1OC	2	-7	-2	x	10	x	x	x	x	x
Cc1cc(C(=O)COC(=O)c2ccccc2O)c(C)n1Cc1cccs1	90*	64*	102*	93*	90*	82*	86*	84*	96*	97*
O=c1[nH][nH]c2c1[C@H](c1ccc(Cl)cc1)O[C@H](C1CCCCC1)C2	-9	26	5	x	-1	x	x	x	x	x
CSc1ccc(C(=O)Nc2cc(S(=O)(=O)N3CCOCC3)ccc2N2CCOCC2)cc1[N+](=O)[O-]	6	7	-26	x	17	x	x	x	x	x
Cc1cc(C)c(C#N)c(SCc2nnc(-c3ccccc3)o2)n1	69*	90*	100*	102*	67*	67*	58*	33*	76*	82*
COc1nc(-c2ccc(C)cc2)ccc1-c1noc(-c2ccco2)n1	4	-36	-1	-70	-248	9	x	x	x	x
Cc1cc(N=Nc2ccccc2)cc(C)c1NC(=O)C(F)(F)F	12	-37	-36	x	-284	x	x	x	x	x
O=C(CN(C1CCCCC1)S(=O)(=O)c1ccc(Br)cc1)NCc1cccnc1	-5	-9	6	-4	10	-5	x	x	x	x
SMILES	C8 TRAIL sens	TROY NFkB inh	TWEAK-Fn14 inh	aSyn 5UTR inh	HIF-2a inh	HSP90 refold inh	HSP90 inh confirm	FLuc counter	HIF-2a inh conf	HIF-1a counter	others
O=C(O)c1cc(N/N=C/c2ccc3c(c2)OCCO3)ccc1Cl	-13	11	-13	x	62*	39*	87*	82*	80*	-53
COc1cc(NCCCn2ccc(NC(=O)OCc3ccccc3)nc2=O)cc(OC)c1OC	-6	0	-12	x	2	x	x	x	x	x
COc1cc(OC)cc(-c2cc3ncccc3cn2)c1	-18	-37	-24	x	-151	x	x	x	x	x
N#Cc1nnn2c1nc(N)c1c(Cl)cccc12	0	12	-18	x	-1	x	x	x	x	x
O=C(N/N=C/c1cccs1)c1n[nH]c2c1CCCC2	74*	68*	93*	82*	47*	36*	77*	71*	65*	57*
COCCn1c(C)cc(C(=O)COC(=O)c2n[nH]c3ccccc23)c1C	88*	54*	86*	81*	47*	44*	66*	69*	45*	31
COc1ccc(Cl)cc1NC(=O)CN(C)C(=O)c1cc2ccccc2cc1O	10	13	-2	-6	2	x	x	x	x	x
Cc1ccc(C#N)c(SCc2nnc(-c3ccc(Cl)cc3)o2)n1	82*	87*	98*	90*	46*	24*	75*	75*	59*	80*
